The whole screen tested about 5,500 compounds, of which about 2,000 (36%) were called active. About 18% were inconclusive and are not listed. The list shows a part of the results. Values without a mark were called inactive. Rule as the data show it: active = normalized growth mostly below about 0.91 (no sharp cut-off); inconclusive = no clear call, values can overlap the other calls; inactive = mostly above about 0.92.
Experiment: chemical genetic growth profiling, strain panel (AID 1159580);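 also: tested at 20 µM; growth read once vehicle control cultures reached saturation at 30 °C; 1 = growth at the plate median or of vehicle wells; lower values mean less growth of the strain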
Settings: S. cerevisiae deletion strains, growth OD
[1] = locus YAL040C, strain CLN3, active compounds read low
[2] = locus YCL061C, strain MRC1 (second series), active compounds read low
[3] = locus YDR363W, strain ESC2, active compounds read low
[4] = locus YER002W, strain NOP16, active compounds read low
[5] = locus YGR078C, strain PAC10, active compounds read low
[6] = locus YGR229C, strain SMI1, active compounds read low
[7] = locus YJR075W, strain HOC1, active compounds read low
[8] = locus YNL175C, strain NOP13, active compounds read low
[9] = locus YNL197C, strain WHI3, active compounds read low
[10] = locus YNL224C, strain SQS1, active compounds read low
[11] = locus YOR083W, strain WHI5 (second series), active compounds read low
[12] = locus YDR150W, strain NUM1, active compounds read low

| Compound | normalized growth (locus YAL013W, strain DEP1, active compounds read low) | normalized growth [1] | normalized growth [2] | normalized growth [3] | normalized growth [4] | normalized growth [5] | normalized growth [6] | normalized growth [7] | normalized growth (locus YNL153C, strain GIM3, active compounds read low) | normalized growth [8] | normalized growth [9] | normalized growth [10] | normalized growth (locus YNL322C, strain KRE1, active compounds read low) | normalized growth [11] | normalized growth [12] | normalized growth (locus YPL055C, strain LGE1, active compounds read low) | normalized growth (locus YPL241C, strain CIN2, active compounds read low) | normalized growth (locus YMR307W, strain GAS1, active compounds read low) |
| --- | --- | --- | --- | --- | --- | --- | --- | --- | --- | --- | --- | --- | --- | --- | --- | --- | --- | --- |
| OC1(c2ccc(Cl)cc2)CCN(Cc2c[nH]c3ccccc23)CC1 | 1.01 | 1 | 0.999 | 0.974 | 1.03 | 1.02 | 0.979 | 1.01 | 1 | 1.02 | 1.02 | 1.03 | 0.993 | 1.01 |  |  |  |  |
| Clc1ccc(N2CCN(Cc3c[nH]c4ncccc34)CC2)cc1 |  | 1.08 | 0.969 | 0.907 | 0.968 | 0.975 | 0.748 (active) | 0.929 |  | 0.969 | 0.974 | 0.987 |  | 0.925 | 0.965 | 0.92 | 0.992 |  |
| Ic1ccc(N2CCN(Cc3c[nH]c4ncccc34)CC2)cc1 |  | 1 | 0.919 (active) | 0.956 | 1.06 | 0.851 (active) |  |  |  | 1.01 | 1.01 | 1.06 |  | 0.809 (active) | 0.914 (active) |  |  | 1.01 |

Reference: PubChem BioAssay AID1159580 (chemical genetic matrix, 2015)
